Compounds without any hit were thinned out: in the full panel of roughly 79,000, 15% have a hit. A number with no mark means an inactive call. Active and inactive are the calls of the source. No stated cut-off is given here; in the data, active means growth inhibition above about 70%; inactive means the rest.
Assay: NCI Yeast Anticancer Drug Screen. Data for the mlh1 rad18 strain (AID 175)
Details: S. cerevisiae mlh1 rad18 strain growth inhibition; at 50.0 µM (retest, dose inferred, filed as 5.0); active compounds read high
Outline: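 Growth inhibition of the yeast strain was measured after compound exposure and expressed relative to vehicle-treated controls. The strain carries defined defects in DNA damage repair.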

| Structure (SMILES) | growth inhibition |
| --- | --- |
| COC(=O)[C@@]12OC[C@]34[C@H]([C@@H](O)[C@@H]1O)[C@@]1(C)CC(=O)C(O)=C(C)[C@@H]1C[C@H]3OC(=O)[C@H](OC(=O)C(Cc1ccccc1)NC(=O)OC(C)(C)C)[C@@H]24 (stereo not given in full) | 58% |
| CCCCCCCCCCCCCCCC(=O)NCC[N+](C)(CC)CC | 7% |
| Oc1ccc(CCCCCc2ccc(O)cc2)cc1 | 99% (active) |
| NN(Cc1ccccc1)c1ccccc1 | 77% (active) |
| CCOC(=O)c1[nH]cc(C)c1-c1ccc2c(-c3ccccc3)nc3ccccc3n12 | 73% (active) |
| COC(=O)c1cn(NS(=O)(=O)c2ccc(OC)cc2)cc1C(=O)OC | 6% |
| CN(C)c1cc2c(cc1[N+](=O)[O-])-c1ccccc1C2O (stereo not given) | 74% (active) |
| CN(C)CCOc1cc2c(c3ccccc13)-c1ccccc1C2O (stereo not given) | 83% (active) |
| BrC(Br)([P+](c1ccccc1)(c1ccccc1)c1ccccc1)[P+](c1ccccc1)(c1ccccc1)c1ccccc1 | 74% (active) |
| CCOCCNc1ncnc2c1cnn2C | -1% |
| C[C@H](CCC1=NCCN1)[C@H]1CC[C@H]2[C@@H]3CC[C@@H]4C[C@H](O)CC[C@]4(C)[C@H]3C[C@H](O)[C@]12C | 99% (active) |
| CCOC(=O)C1=C(c2ccccc2)N(C)c2ccccc2S1 | 62% |
| C(=P(c1ccccc1)(c1ccccc1)c1ccccc1)[P+](c1ccccc1)(c1ccccc1)c1ccccc1.[Br][Cu][Br] | 99% (active) |
| COc1ccc(N(C)Sc2ccccc2)cc1 | 97% (active) |
| COc1ccc(Cc2c(-c3ccc(C)cc3)n[nH]c(=O)c2C2C(=O)N(c3ccccc3)N=C2c2ccccc2)cc1 (stereo not given) | 94% (active) |

— PubChem BioAssay (NCI)
